Experimental data: PubChem BioAssay (NCATS)
Inconclusive results are not listed. Active and inactive are the calls of the source. Unless noted, the call rests on the fitted dose curve; in most records, active means well fitted curve in either direction with a large enough effect (not every such curve was filed as active); inconclusive means small, poorly fitted or top-dose-only effect, or another doubt; inactive means flat fitted curve, though single readings scatter.

Key:
[1] = molecular target: Lysosomal acid glucosylceramidase (Homo sapiens) (UniProt P04062); assay: Glucocerebrosidase-p2 (AID 348; in the data active means potency below about 10 µM; further: potency means the concentration at half of the fitted maximal effect); conditions: purified GBA, blue fluorogenic substrate, 40 min
How it was run: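 Compounds titrated from 0.6 nM upwards against 0.2 nM enzyme in pH 5.9 citric acid/KH2PO4, taurocholate, tween-20; blue fluorogenic substrate 80 uM, 40 min room temperature, stopped and read Ex 365/Em 440 for AC50.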

[2] = AP1 Signaling Pathway (AID 357); conditions: ME-180 AP-1-bla reporter, EGF-induced, beta-lactamase ratio, 5 h; at 7.69 µM (top of the series) unless noted; further: on the % scale 0 is the no-effect control and ±100 the full control effect
How it was run: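 AP-1-bla ME-180 cells with beta-lactamase reporter under AP-1 response element, stimulated with EC50 EGF; compounds titrated, 5 hours at 37 degrees Celsius. CCF4 read at 460/530 nm ratio; positive and negative modulators judged by AC50.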

[3] = molecular target: Cytochrome P450 1A2 (Homo sapiens) (UniProt P05177); assay: p450-cyp1a2 (AID 410; calls by dose curve; further: potency means the concentration at half of the fitted maximal effect;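 on activity change, negative = inhibition: -100% = full effect of reference inhibitor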); conditions: recombinant CYP1A2, luciferin-ME demethylation, luminescence; series mostly up to 57 µM
How it was run: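 Inhibition was calculated relative to 57 uM furafylline (full inhibition). The reaction used human CYP1A2 at 20nM with Luciferin-ME at its Km, 100uM, driven by an NADPH-regenerating system for 60 min at room temperature.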

[4] = NFAT Signaling Pathway (AID 444); conditions: Jurkat NFAT-bla M1, carbachol, beta-lactamase ratio, 5 h; at 7.69 µM (top of the series) unless noted;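 further: carbachol stimulus at about its EC50 of 1 µM final; on the % scale 0 is the no-effect control and ±100 the full control effect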
How it was run: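 Jurkat cells carrying an NFAT-driven β-lactamase reporter and co-transfected muscarinic M1 receptor were treated with compound plus carbachol (1 uM final, an EC50 level) for 5 h at 37 °C. CCF4 loading followed for 1 h at RT; 460/530 nm ratio gave %activity.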

[5] = Stat Signaling Pathway (AID 446); conditions: ME-180 SIE beta-lactamase reporter, IL-6 stimulated, 5 h; at 7.69 µM (top of the series) unless noted;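 further: ME-180 cervical cancer cells given 40 pM IL-6 alongside compound; SIE-controlled beta-lactamase reporter measured as 460/530 nm FRET emission ratio; on the % scale 0 is the no-effect control and ±100 the full control effect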
How it was run: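 Screening format detects activators and inhibitors alike: ME-180 SIE-bla cells stimulated at 40 pM IL-6 for 5 hrs with compound, then dual-emission beta-lactamase read at 405 nm excitation.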

[6] = molecular target: Glucocorticoid receptor (Homo sapiens) (UniProt P04150); assay: GR-EFC Redistribution (AID 451; calls by dose curve; further: potency means the concentration at half of the fitted maximal effect); conditions: CHO-K1 GR-EFC translocation, beta-gal luminescence, 2 h
How it was run: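 CHO-K1 cells stably expressing nuclear-localized β-gal enzyme acceptor and GR fused C-terminally to the enzyme donor fragment; ligand-driven nuclear translocation restores β-gal by complementation. Compounds titrated up to 46 uM final, 2 h at 37 °C; luminescence read.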

[7] = molecular target: Mitogen-activated protein kinase 10 (Mus musculus) (UniProt Q61831); assay: JNK3 AlphaScreen Assay (AID 530); conditions: JNK3 lysate, c-Jun phosphorylation; series mostly up to 57.1 µM;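 further: kinase came from lysate of stimulated human HepG2 cells; signal reports phosphorylation of biotinylated GST-cJun 1-79 at Ser73 with 10 µM ATP; on the % scale 0 is the no-effect control and ±100 the full control effect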
How it was run: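 JNK3 came from HepG2 lysates pre-activated with IL-1beta and TNF-alpha and phosphorylated biotinylated GST-cJun (1-79) at 10 uM ATP, pH 7.6, room temperature. Compounds were titrated. AlphaScreen signal used anti-phospho-cJun (Ser73) antibody.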

[8] = molecular target: 3',5'-cyclic-AMP phosphodiesterase 4B (Homo sapiens) (UniProt Q07343); assay: qHTS Assay for Inhibitors of PDE-IV (AID 607; active means well fitted activation curve with a large enough effect in the main read-out, with a control signal flat, not every such curve was filed as active; further: % of control where 0% means no effect); conditions: HEK293 ACTOne CNG channel cells, membrane potential fluorescence; series mostly up to 22.9 µM
How it was run: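 The readout is membrane depolarisation from a cAMP-sensing CNG channel, detected with a potential dye at ex 535/em 590. Cells were HEK293-derived (endogenous PDE-IV) at 1000 cells/well, titrated up to 22.9 uM final.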

[9] = molecular target: Cytochrome P450 2D6 (Homo sapiens) (UniProt P10635); assay: qHTS Assay for Inhibitors and Substrates of Cytochrome P450 2D6 (AID 891; active means well fitted curve in the direction sought with a large enough effect; an effect the other way counts as inactive or inconclusive; further: potency means the concentration at half of the fitted maximal effect; nearly all actives have a fitted effect of over 60% in size); conditions: recombinant CYP2D6, luciferin-ME EGE luminescence; series mostly up to 57.1 µM
How it was run: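 Human CYP2D6 (5 nM) with 30 uM Luciferin-ME EGE (at Km) in 100 mM KPO4, compound preincubated 10 min, then NADPH regeneration system for 60 min at room temperature. Luciferin read by luminescence; normalized to 1.43 uM quinidine.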

[10] = qHTS Assay for Lipid Storage Modulators (AID 1519; calls by dose curve); conditions: Drosophila S3 cells, BODIPY lipid droplet/cell ratio, laser cytometry, cells loaded with oleic acid; for activity change, negative = inhibition: at 57.5 µM (top of the series)
How it was run: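 Cells seeded at 5,000 per well were treated with compounds over a concentration series and loaded with oleic acid (400 uM, as added). Lipid droplet fluorescence (488 nm excitation, 500-530 nm channel) was read by laser-scanning cytometry and normalized to 20 uM Triacsin C.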

[11] = Primary qHTS for small molecule stabilizers of the endoplasmic reticulum resident proteome: Secreted ER Calcium Modulated Protein (SERCaMP) assay (AID 1508630; active means well fitted curve in the direction sought with a large enough effect; an effect the other way counts as inactive or inconclusive; further: on the % scale 0 is the no-effect control and ±100 the full control effect); conditions: SH-SY5Y GLuc-SERCaMP (Gaussia luciferase released on ER calcium loss) secretion, thapsigargin, luminescence; series mostly up to 38.4 µM
How it was run: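 GLuc-SERCaMP-expressing SH-SY5Y cells, pretreated 16 h with compound, are challenged with thapsigargin to empty ER calcium stores; after 4 h, coelenterazine is added directly to the medium and luminescence is imaged.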

[12] = molecular target: Cytochrome P450 3A4 (Homo sapiens) (UniProt P08684); assay: qHTS Assay for Activators of Cytochrome P450 3A4 (AID 885; active means well fitted curve in the direction sought with a large enough effect; an effect the other way counts as inactive or inconclusive; further: nearly all actives have a fitted effect of over 65% in size); conditions: recombinant CYP3A4, Luciferin-PPXE luminescence, 60 min; series mostly up to 57.1 µM
How it was run: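 Steps: enzyme/substrate mix dispensed; compound added, 10 min RT; NADPH regeneration solution added, 60 min RT; luciferin detection buffer stops reaction; 20 min later luminescence measured.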

[13] = qHTS Assay for Identification of Small Molecule Agonists for Hypoxia Response Element Signaling Pathway (AID 914; active means well fitted activation curve with a large enough effect in the signal ratio, with a control signal flat, not every such curve was filed as active; the % refers to the signal ratio; further: % of control where 0% means no effect); conditions: ME-180 (cervical carcinoma) HRE-bla reporter, beta-lactamase ratio, CoCl2, 17 h; activation: stronger effect = higher value
How it was run: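 In Opti-MEM containing 0.5% dialyzed FBS and 10 mM HEPES, ME-180 HRE-bla cells received a compound titration and EC50 CoCl2. They were incubated 17 hours, then CCF4-loaded 2.5 hours at room temperature before ratio reading.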

[14] = measured here: cell count channel max response
[15] = measured here: lipid channel max response

Chain of Cytochrome P450 1A2 (Homo sapiens) (P05177 whole entry, looked up): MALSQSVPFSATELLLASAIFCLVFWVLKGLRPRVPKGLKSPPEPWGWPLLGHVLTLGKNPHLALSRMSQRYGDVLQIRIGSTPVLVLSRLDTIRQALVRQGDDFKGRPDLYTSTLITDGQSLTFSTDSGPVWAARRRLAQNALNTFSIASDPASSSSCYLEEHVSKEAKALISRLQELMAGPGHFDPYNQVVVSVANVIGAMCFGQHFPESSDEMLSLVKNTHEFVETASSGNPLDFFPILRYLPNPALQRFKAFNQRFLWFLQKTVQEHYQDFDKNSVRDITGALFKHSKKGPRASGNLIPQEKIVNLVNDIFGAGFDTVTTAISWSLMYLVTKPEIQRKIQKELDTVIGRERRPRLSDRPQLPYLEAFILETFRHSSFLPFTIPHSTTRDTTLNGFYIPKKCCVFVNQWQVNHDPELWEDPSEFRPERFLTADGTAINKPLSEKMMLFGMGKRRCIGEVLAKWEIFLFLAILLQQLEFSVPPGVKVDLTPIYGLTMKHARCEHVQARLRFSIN
Chain of Glucocorticoid receptor (Homo sapiens) (P04150 whole entry, looked up, the tested form may be a part): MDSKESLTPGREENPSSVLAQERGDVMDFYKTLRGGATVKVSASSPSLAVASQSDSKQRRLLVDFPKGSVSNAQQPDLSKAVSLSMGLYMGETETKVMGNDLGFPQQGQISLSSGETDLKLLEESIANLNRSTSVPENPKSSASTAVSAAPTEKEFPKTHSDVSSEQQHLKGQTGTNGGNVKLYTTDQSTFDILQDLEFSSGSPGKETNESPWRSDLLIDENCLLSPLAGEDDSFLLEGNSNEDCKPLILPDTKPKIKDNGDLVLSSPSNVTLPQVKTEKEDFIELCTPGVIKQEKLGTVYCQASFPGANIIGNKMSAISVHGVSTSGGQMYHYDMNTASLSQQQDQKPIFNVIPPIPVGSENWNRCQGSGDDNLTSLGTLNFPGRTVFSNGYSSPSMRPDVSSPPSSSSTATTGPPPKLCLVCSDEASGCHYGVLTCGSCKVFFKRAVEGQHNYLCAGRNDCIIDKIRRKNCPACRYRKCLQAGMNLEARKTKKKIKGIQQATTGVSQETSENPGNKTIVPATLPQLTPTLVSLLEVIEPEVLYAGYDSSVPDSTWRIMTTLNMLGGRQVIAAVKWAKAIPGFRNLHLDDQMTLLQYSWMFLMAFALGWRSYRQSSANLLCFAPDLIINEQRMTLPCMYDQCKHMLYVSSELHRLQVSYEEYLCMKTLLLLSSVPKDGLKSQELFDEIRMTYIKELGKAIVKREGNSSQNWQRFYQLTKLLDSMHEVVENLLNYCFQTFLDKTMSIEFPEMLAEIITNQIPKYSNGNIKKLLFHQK
Chain of Cytochrome P450 3A4 (Homo sapiens) (P08684 whole entry, looked up): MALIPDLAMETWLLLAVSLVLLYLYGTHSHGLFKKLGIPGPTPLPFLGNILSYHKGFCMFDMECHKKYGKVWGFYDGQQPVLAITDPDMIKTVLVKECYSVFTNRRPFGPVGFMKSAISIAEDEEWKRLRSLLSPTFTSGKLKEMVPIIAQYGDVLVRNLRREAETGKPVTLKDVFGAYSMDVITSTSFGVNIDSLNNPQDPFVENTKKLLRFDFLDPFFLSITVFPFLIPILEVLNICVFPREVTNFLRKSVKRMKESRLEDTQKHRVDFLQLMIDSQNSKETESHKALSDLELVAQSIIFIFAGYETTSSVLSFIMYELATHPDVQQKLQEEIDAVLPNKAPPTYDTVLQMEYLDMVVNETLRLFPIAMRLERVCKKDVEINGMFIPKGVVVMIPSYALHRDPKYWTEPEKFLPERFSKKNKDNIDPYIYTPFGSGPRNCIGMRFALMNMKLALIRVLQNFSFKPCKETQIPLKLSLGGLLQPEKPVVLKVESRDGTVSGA
Chain of Lysosomal acid glucosylceramidase (Homo sapiens) (P04062 whole entry, looked up): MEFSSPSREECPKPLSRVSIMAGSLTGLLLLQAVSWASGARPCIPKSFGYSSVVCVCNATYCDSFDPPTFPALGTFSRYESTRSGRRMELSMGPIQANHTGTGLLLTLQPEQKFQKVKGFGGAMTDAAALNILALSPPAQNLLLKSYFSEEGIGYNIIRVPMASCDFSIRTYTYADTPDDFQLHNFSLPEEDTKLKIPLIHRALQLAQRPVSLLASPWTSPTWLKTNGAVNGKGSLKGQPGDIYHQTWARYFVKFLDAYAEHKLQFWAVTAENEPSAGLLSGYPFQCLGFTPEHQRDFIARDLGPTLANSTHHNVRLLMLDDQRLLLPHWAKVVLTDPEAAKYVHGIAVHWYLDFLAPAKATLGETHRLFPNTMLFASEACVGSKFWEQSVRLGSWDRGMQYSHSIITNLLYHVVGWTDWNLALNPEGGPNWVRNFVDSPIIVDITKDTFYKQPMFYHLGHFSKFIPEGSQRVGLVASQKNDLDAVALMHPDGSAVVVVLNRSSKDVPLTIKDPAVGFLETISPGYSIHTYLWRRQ
Chain of 3',5'-cyclic-AMP phosphodiesterase 4B (Homo sapiens) (Q07343 whole entry, looked up): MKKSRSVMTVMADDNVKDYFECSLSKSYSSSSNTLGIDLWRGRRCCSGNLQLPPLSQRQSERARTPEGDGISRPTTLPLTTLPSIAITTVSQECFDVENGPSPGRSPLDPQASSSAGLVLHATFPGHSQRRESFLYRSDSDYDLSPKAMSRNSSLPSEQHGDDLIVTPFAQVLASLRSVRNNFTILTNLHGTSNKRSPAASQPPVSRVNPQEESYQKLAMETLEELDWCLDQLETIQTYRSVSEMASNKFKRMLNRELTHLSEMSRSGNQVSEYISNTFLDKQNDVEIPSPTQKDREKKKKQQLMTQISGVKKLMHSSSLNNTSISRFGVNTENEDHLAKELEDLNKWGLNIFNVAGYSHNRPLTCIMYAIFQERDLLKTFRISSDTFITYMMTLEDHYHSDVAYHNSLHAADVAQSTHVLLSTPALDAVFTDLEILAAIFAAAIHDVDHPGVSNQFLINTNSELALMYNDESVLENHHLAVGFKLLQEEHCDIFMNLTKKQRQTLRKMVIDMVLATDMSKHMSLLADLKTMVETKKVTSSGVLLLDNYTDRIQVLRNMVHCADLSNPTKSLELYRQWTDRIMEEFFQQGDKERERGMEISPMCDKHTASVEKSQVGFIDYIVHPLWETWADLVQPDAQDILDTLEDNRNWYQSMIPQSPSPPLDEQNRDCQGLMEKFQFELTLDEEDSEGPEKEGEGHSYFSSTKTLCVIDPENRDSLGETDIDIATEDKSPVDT
Chain of Cytochrome P450 2D6 (Homo sapiens) (P10635 whole entry, looked up): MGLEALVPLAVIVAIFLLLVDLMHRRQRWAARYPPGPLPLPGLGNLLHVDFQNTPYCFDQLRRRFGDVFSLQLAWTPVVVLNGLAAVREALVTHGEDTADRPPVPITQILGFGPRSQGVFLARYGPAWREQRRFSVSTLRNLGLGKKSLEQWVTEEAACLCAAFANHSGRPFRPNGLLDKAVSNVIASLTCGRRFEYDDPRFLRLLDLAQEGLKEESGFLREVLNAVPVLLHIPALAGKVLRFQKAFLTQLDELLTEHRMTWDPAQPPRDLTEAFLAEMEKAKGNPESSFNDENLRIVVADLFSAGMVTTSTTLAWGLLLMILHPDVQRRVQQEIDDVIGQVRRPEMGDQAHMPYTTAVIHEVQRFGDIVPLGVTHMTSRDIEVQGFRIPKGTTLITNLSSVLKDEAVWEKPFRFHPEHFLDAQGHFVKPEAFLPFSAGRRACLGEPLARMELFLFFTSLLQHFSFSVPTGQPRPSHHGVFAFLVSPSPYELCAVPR

COc1ccccc1CN1CCC2(CC1)CCN(C(C)=O)CC2
3.76%: max response [10, 15]
active: Potency [9] 5.01 µM
inactive: Potency [1] > 11.4 µM | activity change, negative = inhibition [2] -6.68% | Potency [3] | activity change, negative = inhibition [4] -28.3% | activity, negative = inhibition [5] 0.91% | Potency [6] > 46 µM | outcome [7] | Potency [8] | activity change, negative = inhibition [10] 0.897% | Potency [11]
3.13%: max response [10, 14]

Cc1noc(C)c1C(=O)N1CCC2(CCCN(C(=O)Nc3cccc(F)c3)C2)CC1
active: Potency [3] 15.8 µM
19.9%: max response [10, 15]
9.33%: max response [10, 14]
inactive: Potency [1] > 11.4 µM | activity change, negative = inhibition [2] -3.17% | activity change, negative = inhibition [4] -8.48% | activity, negative = inhibition [5] -0.0561% | Potency [6] > 46 µM | outcome [7] | Potency [8] | Potency [12] | activity change, negative = inhibition [10] 5.45% | Potency [11]

COc1ccccc1CN1CCCC2(CCN(S(C)(=O)=O)CC2)C1
inactive: Potency [1] > 11.4 µM | activity change, negative = inhibition [2] -4.49% | Potency [3] | activity change, negative = inhibition [4] -28.3% | activity, negative = inhibition [5] 6.82% | Potency [6] > 46 µM | outcome [7] | Potency [8] | activity change, negative = inhibition [10] 2.11% | Potency [11]
active: Potency [9] 0.0631 µM
-12.2%: max response [10, 15]
-15.8%: max response [10, 14]

COc1ccccc1CN1CC[C@@]2(CCCN(S(C)(=O)=O)C2)C1
13.7%: max response [10, 15]
active: Potency [9] 0.316 µM
7.77%: max response [10, 14]
inactive: Potency [1] > 11.4 µM | activity change, negative = inhibition [2] 1.48% | Potency [3] | activity change, negative = inhibition [4] -16.9% | activity, negative = inhibition [5] 5.92% | Potency [6] > 46 µM | outcome [7] | Potency [8] | Potency [12] | activity change, negative = inhibition [10] 4.56% | Potency [11]

CC(C)NC(=O)N1CC2(CCN(C(=O)c3ccco3)CC2)C1
-15.7%: max response [10, 14]
-15.1%: max response [10, 15]
inactive: Potency [1] > 11.4 µM | activity change, negative = inhibition [2] -14.7% | Potency [3] | activity change, negative = inhibition [4] 16.4% | activity, negative = inhibition [5] -2.76% | Potency [6] > 46 µM | outcome [7] | Potency [8] | activation [13] 0.544% | activity change, negative = inhibition [10] -0.739% | Potency [11]

CC(C)NC(=O)N1CC[C@@]2(CCCN(C(=O)c3csnn3)C2)C1
inactive: Potency [1] > 11.4 µM | activity change, negative = inhibition [2] 8.93% | Potency [3] | activity change, negative = inhibition [4] 20.3% | activity, negative = inhibition [5] 10.6% | Potency [6] > 46 µM | outcome [7] | Potency [8] | Potency [12] | activity change, negative = inhibition [10] -0.319% | Potency [11]
4.92%: max response [10, 14]
7.3%: max response [10, 15]

O=C(c1cnccn1)N1CCC[C@@]2(CCN(Cc3nccs3)C2)C1
14.2%: max response [10, 14]
20.9%: max response [10, 15]
inactive: Potency [1] > 11.4 µM | activity change, negative = inhibition [2] -10.4% | Potency [3] | activity change, negative = inhibition [4] 8.21% | activity, negative = inhibition [5] -0.706% | Potency [6] > 46 µM | outcome [7] | Potency [8] | Potency [12] | activity change, negative = inhibition [10] 4.59% | Potency [11]

O=C(Nc1ccccc1)N1CC2(CCN(C(=O)c3ccncc3)CC2)C1
-8.48%: max response [10, 14]
inactive: Potency [1] > 11.4 µM | activity change, negative = inhibition [2] 12.1% | activity change, negative = inhibition [4] 7.64% | activity, negative = inhibition [5] -1.5% | Potency [6] > 46 µM | outcome [7] | Potency [8] | Potency [12] | activity change, negative = inhibition [10] 3.73% | Potency [11]
active: Potency [3] 10 µM
-2.29%: max response [10, 15]

COC(=O)N1CCC[C@@]2(CCN(C(c3ccccc3)c3ccccc3)C2)C1
4.63%: max response [10, 15]
active: Potency [3] 12.6 µM | Potency [9] 2 µM
inactive: Potency [1] > 11.4 µM | activity change, negative = inhibition [2] -2.49% | activity change, negative = inhibition [4] -6.57% | activity, negative = inhibition [5] 3.94% | Potency [6] > 46 µM | outcome [7] | activity change, negative = inhibition [10] -5.11% | Potency [11]
6.34%: max response [10, 14]

CC(C)NC(=O)N1CCCC2(CCN(C(=O)c3cc(C(F)(F)F)cc(C(F)(F)F)c3)CC2)C1
inactive: Potency [1] > 11.4 µM | activity change, negative = inhibition [2] -19.4% | Potency [3] | activity change, negative = inhibition [4] 11.4% | activity, negative = inhibition [5] -13.3% | Potency [6] > 46 µM | outcome [7] | Potency [8] | Potency [12] | activation [13] -9.04% | activity change, negative = inhibition [10] -6.13% | Potency [11]
12%: max response [10, 15]
16.6%: max response [10, 14]

Cn1cccc1C(=O)N1CCC[C@@]2(CCN(Cc3cc(C(F)(F)F)cc(C(F)(F)F)c3)C2)C1
active: Potency [9] 3.98 µM
-1.35%: max response [10, 15]
inactive: Potency [1] > 11.4 µM | activity change, negative = inhibition [2] 8.92% | Potency [3] | activity change, negative = inhibition [4] 7.04% | activity, negative = inhibition [5] 8.87% | Potency [6] > 46 µM | outcome [7] | Potency [8] | Potency [12] | activity change, negative = inhibition [10] -3.99% | Potency [11]
-0.0419%: max response [10, 14]

COc1ccc(NC(=O)N2CC[C@@]3(CCCN(C(=O)c4cccn4C)C3)C2)cc1
12%: max response [10, 14]
14.4%: max response [10, 15]
inactive: Potency [1] > 11.4 µM | activity change, negative = inhibition [2] -0.362% | Potency [3] | activity change, negative = inhibition [4] 4.79% | activity, negative = inhibition [5] 8.48% | Potency [6] > 46 µM | outcome [7] | Potency [8] | Potency [12] | activity change, negative = inhibition [10] 2.71% | Potency [11]

CC(C)CN1CC[C@@]2(CCCN(C(=O)c3cnccn3)C2)C1
15.7%: max response [10, 14]
inactive: Potency [1] > 11.4 µM | activity change, negative = inhibition [2] 6.22% | Potency [3] | activity change, negative = inhibition [4] 13.6% | activity, negative = inhibition [5] 4.96% | Potency [6] > 46 µM | outcome [7] | Potency [8] | Potency [12] | activation [13] -0.465% | activity change, negative = inhibition [10] 3.32% | Potency [11]
22.3%: max response [10, 15]
